Most compounds without a hit are left out; they make up all but 7.9% or so of the library.
SW480 rereplic – A quantitative high throughput screen for small molecules that induce DNA re-replication in SW480 colon adenocarcinoma cells; SW480 DNA re-replication, Hoechst DNA content imaging, 48 h; Potency, µM (top dose mostly 46.1 µM), usual class: activators; 1.8% of 340,000 active; AID 624297, 2012; also: nearly all actives have a fitted effect of over 55% in size
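Image-based DNA-content assay: after two days of treatment, nuclei were labelled with the DNA dye Hoechst and imaged, and hits were compounds raising the count of nuclei showing high fluorescence intensity.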
HT1080 IDH1KD tx – qHTS for induction of synthetic lethality in tumor cells producing 2HG: qHTS for the HT-1080-IDH1KD cell line | 2% of 360,000 active | HT-1080 IDH1 knockdown viability, ATP luminescence, 48 h | Potency, µM (highest dose often 46.1 µM), usual class: cytotoxic
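Knockdown cells (IDH1KD HT-1080) received compounds 2 h after plating at 750 cells/well and were kept 48 h at 37 °C in 5% FBS RPMI. A CellTiter-Glo luminescence read gave % activity for curve fitting.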
KB-3-1 cytotox – qHTS assay for MDR1-selective chemotherapeutics: Primary screen using the parental adenocarcinoma cell KB-3-1 | KB-3-1 viability, CellTiter-Glo ATP luminescence, 72 h | Potency, µM (top dose mostly 46.1 µM), most hits filed as cytotoxic | 1.4% of 400,000 active; also: nearly all actives have a fitted effect of over 60% in size
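Parental KB-3-1 adenocarcinoma cells in phenol-red-free DMEM with 10% FBS were pin-treated with compounds at several concentrations, incubated 72 h at 37 °C, and viability read by CellTiter-Glo luminescence; concentration-effect curves were fitted after normalization.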
HT1080NT lethal – qHTS for induction of synthetic lethality in tumor cells producing 2HG: qHTS for the HT-1080-NT fibrosarcoma cell line; 1.6% of 360,000 active; Potency, µM (series often up to 46.1 µM), usual class: cytotoxic; AID 686970, 2013; HT-1080-NT fibrosarcoma viability, CellTiter-Glo ATP luminescence, 48 h;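 also: NT is the 2HG producing partner of a matched IDH1 knockdown line; nearly all actives have a fitted effect of over 55% in size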
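Fibrosarcoma NT cells, 750 per well in 5% FBS RPMI, were exposed to compound for 48 hours. Viability: CellTiter-Glo luminescence.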
KB-V1 MDR tox – qHTS assay for MDR1-selective chemotherapeutics: Primary screen using the drug-selected MDR subline cells KB-V1 | KB-V1 MDR cells viability, CellTiter-Glo, 72 h | Potency, µM (top dose mostly 46.1 µM), most hits filed as cytotoxic | 3.4% of 400,000 active | AID 1347076, 2019; also: nearly all actives have a fitted effect of over 60% in size
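Following 72 h at 37 degrees C with compound, KB-V1 cell viability was read by CellTiter-Glo luminescence, medium being phenol-red-free DMEM plus 10% FBS; concentration-response parameters came from normalized, curve-fitted qHTS data.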
MCF10A rereplic – A quantitative high throughput screen for small molecules that induce DNA re-replication in MCF 10a normal breast cells. AID 624296, 2012. 2.9% of 350,000 active. Potency, µM (titrated, usually from 46.1 µM), hits mostly activators. MCF 10A DNA re-replication, Hoechst nuclear intensity, 48 h; also: nearly all actives have a fitted effect of over 50% in size
Numbers stand for hits; – = inactive; ? = inconclusive; · = no result given; [ ] = dose if it differs, or a comment. Calls follow the shape of the dose curve; as a rule, active = well fitted curve in the direction sought with a large enough effect; inconclusive = small, poorly fitted or top-dose-only effect, or another doubt; inactive = no such curve, though single readings can be large; an effect the other way counts as inactive or inconclusive.

SMILES | SW480 rereplic | HT1080 IDH1KD tx | KB-3-1 cytotox | HT1080NT lethal | KB-V1 MDR tox | MCF10A rereplic
Cc1ccc(S(=O)(=O)C(CNC(=O)C(=O)NCc2ccc(Cl)cc2)c2cccs2)cc1 (stereo not given) | · | · | – | · | – | ·
COC(=O)CCCCCN1C(=O)/C(=C\c2ccncc2)SC1=S | – | – | – | – | – | 26µM
CCc1ccccc1Nc1sc(C(=O)c2ccccc2)c(N)c1S(=O)(=O)c1ccccc1 | · | · | – | · | – | ·
O=C1NC(Cc2ccc(O)cc2)c2nc3cc(F)c(F)cc3c(=O)n2-c2ncccc21 (stereo not given) | · | 21µM | – | ? | – | ·
COc1cccc(C(NC(C)=O)c2nc(-c3ccc(F)cc3OC)cs2)c1 (stereo not given) | · | – | – | – | – | ·
COc1cccc(-c2ccc3ncnc(NCc4cc(C)cs4)c3c2)c1 | – | · | ? | · | – | –
O=C/C(=C\Nc1ccccn1)c1nc2cc(Cl)ccc2o1 | – | – | – | – | – | 16µM
NC(=Nc1nc(-c2ccccn2)cc2ccccc12)c1ccccn1 | ? | ? | ? | – | 0.73µM | ?
Cc1ccc2c(c1)C(=O)N1[C@H]3c4cc(Cl)ccc4OC[C@@H]3[C@H](c3ccccc3)[C@]1(C)C(=O)N2 | ? | ? | ? | – | – | 10.3µM
CCOC(=O)c1cnc(SCC(=O)c2ccc3c(c2)OCCO3)nc1N | – | –[9.24 µM] | – | – | – | –
CC(=O)c1c(C)[nH]c(C(=O)Nc2cccc(C(F)(F)F)c2)c1C | – | ? | ? | ? | 13µM | –
O=C(C1CCN(Cc2ccc(Cl)cc2)CC1)N1CCN(C(c2ccccc2)c2ccccc2)CC1 | ? | ? | 21µM | ? | ? | ?
CCCCOC(=O)c1cccc(NC(=O)c2cc3ccccc3o2)c1 | · | · | – | · | – | ·
CCCS(=O)(=O)N1CCC(N2CCN(Cc3ccc(F)cc3)C(=O)C2=O)CC1 | · | · | – | · | – | ·
CC(=O)Nc1ccc(NC(=O)c2csnn2)cc1 | · | · | – | · | – | ·
O=S(=O)(CC(CN1CCCC1)N1CCCC1)c1ccc2ccccc2c1 (stereo not given) | 10µM | 23µM | 12µM | 16µM | ? | 12µM
O=C(c1ccc(CS(=O)c2cccc(Cl)c2)o1)N1CCOCC1 (stereo not given) | – | – | – | – | – | –
CC(=O)C1(O)C(C)CC2C3CCC4CC(O)CCC4(C)C3=CCC21C (stereo not given) | ? | – | – | – | – | 18µM
CC(C)(C)c1ccc(OCCSc2nc(-c3cccs3)nc3cc(=O)[nH]n23)cc1 | · | · | – | · | – | ·
COc1c(C(=O)Nc2ccc(CN3CCOCC3)cc2)cc2ccccc2c1Br | ? | ? | – | – | ? | ?
O=C(CCc1nc2ccccc2c(=O)[nH]1)Nc1nnc(SCc2ccccc2)s1 | – | – | – | – | – | –
CCOC(=O)C(=O)Nc1c(C(=O)Nc2cccc(F)c2)oc2ccccc12 | · | · | – | · | – | ·
Cc1ccc(Cl)cc1OCC(=O)NCCOC(=O)Nc1sc(=S)n(C)c1C | – | – | ? | – | 13µM | –
COc1ccc(O)c(/C=C2/SC(=S)N(Cc3ccccc3)C2=O)c1 | – | – | ? | – | ? | 13µM
O=C(c1ccco1)N1CCN(C(c2ccc(Cl)cc2)c2nnnn2Cc2ccccc2)CC1 (stereo not given) | – | – | ? | – | 16µM | –
SMILES | SW480 rereplic | HT1080 IDH1KD tx | KB-3-1 cytotox | HT1080NT lethal | KB-V1 MDR tox | MCF10A rereplic
COC(=O)c1ccc(Oc2nc(SC)nc(N(C)C)n2)cc1 | – | – | – | – | – | –
O=C(CN1CCCC1)N1c2ccccc2Sc2ccccc21 | – | – | – | – | – | –
FC(F)(F)c1cccc(-n2c(Cn3nnc4ccccc43)n[nH]c2=S)c1 | 2.6µM | – | – | – | – | –
COc1ccccc1C1C(C(N)=O)=C(C)Nc2nc(SCc3ccccc3F)nn21 (stereo not given) | · | · | – | · | ? | ·
CC(C)(C)Nc1ncnc2sc(-c3ccccc3)cc12 | ? | – | ? | – | – | 18µM
CCOC(=O)CSC1=NC(=O)/C(=C/c2ccc(OC)cc2)S1 | ? | ? | 11.6µM | ? | ? | 5.8µM
CCOC(=O)c1ccc(NC(=O)CCn2c(=O)c3cccn3c3cccnc32)cc1 | · | · | – | · | – | ·
CCC1=NN(C(=O)c2ccccc2O)C(O)(c2ccccc2)C1 (stereo not given) | 16.4µM | ? | ? | ? | ? | ?
Cc1cc(OC(C)C(=O)Nc2c(C(=O)c3ccc(F)cc3)oc3ccccc23)ccc1Cl (stereo not given) | · | · | – | · | – | ·
Cc1cc(-c2cc(NC=O)c3ncc(-c4cccc(C(=O)NCCN(C)C)c4)n3c2)cc(C)c1O | · | 25.9µM | – | 25.9µM | – | ·
COc1cc(/C=C/C(=O)c2ccc3c(c2)OCO3)cc(OC)c1OC | – | ? | ? | ? | 21µM | –
Cc1ccc(C)c(Nc2nnc(-c3ccc(C)c(S(=O)(=O)NCC4CCCO4)c3)c3ccccc23)c1 (stereo not given) | · | · | ? | · | – | ·
CC(=NCCc1c(C)[nH]c2ccc(OC(F)(F)F)cc12)C1=C(O)CC(c2ccccc2)CC1=O (stereo not given) | 8.2µM | ? | 4.6µM | ? | ? | 8.2µM
CCc1c(C)nc2nc(-c3ccccc3)nn2c1NCc1ccc(C)cc1 | · | · | – | · | – | ·
Cc1ccnc2c(Cl)ccc(Cl)c12 | · | · | – | · | – | ·
CSCCC(NS(=O)(=O)c1ccc2ccccc2c1)C(=O)OCC(=O)c1ccc(C(C)C)cc1 (stereo not given) | ? | – | – | – | 18.4µM | –
FC(F)(F)c1cc(Cl)c2nc(-c3ccccc3)c(Cc3ccsc3)n2c1 | · | – | ? | – | – | ·
Cc1onc(-c2c(F)cccc2Cl)c1C(=O)O/N=C(\N)c1ccc([N+](=O)[O-])o1 | – | 12µM | – | – | ? | ?
CCOC(=O)c1c(C)[nH]c(C)c1C(=O)COC(=O)c1cccc(C)c1O | – | – | – | – | 16µM | ?
CN(C(=O)COC(=O)c1ccccc1OCC(=O)Nc1ccc(Br)cc1)c1ccccc1 | · | – | · | – | · | ·
